# Reference: PubChem BioAssay (NCI)
# This is part of a sample that, as a whole, favours compounds with a hit. Of some 79,000 tested, about 15% had one in any assay. Unmarked numbers belong to inactive results. Active and inactive are the calls of the source. No stated cut-off is given here; in the data, active means growth inhibition above about 70%; inactive means the rest.
# Key:
# [1] = NCI Yeast Anticancer Drug Screen. Data for the rad52 strain (AID 147);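 further: 0% = growth of vehicle-treated control cultures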; conditions: S. cerevisiae rad52 mutant growth inhibition, hits give high values
# Procedure, shortened: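 Genetically altered yeast (DNA damage repair defect) treated with compound; inhibition calculated relative to vehicle.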
# [2] = NCI Yeast Anticancer Drug Screen. Data for the wt1 strain (AID 149);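 further: 0% = growth of vehicle-treated wt1 cultures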; conditions: S. cerevisiae wt1 strain (SPY 50644) growth inhibition, hits give high values
# Procedure, shortened: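 wt1 strain grown with compound or vehicle; inhibition taken from the growth difference.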
# [3] = NCI Yeast Anticancer Drug Screen. Data for the rad50EPP+ strain (AID 151);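 further: 0% = growth of vehicle-treated control cultures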; conditions: S. cerevisiae rad50 mutant strain, hits give high values
# Procedure, shortened: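 Strain rad50EPP+; compound exposure; % growth inhibition vs vehicle.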
# [4] = NCI Yeast Anticancer Drug Screen. Data for the mgt1 strain (AID 153); conditions: S. cerevisiae mgt1 mutant growth inhibition, hits give high values
# Procedure, shortened: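 Read-out: yeast growth inhibition vs vehicle control. Strain mgt1, drawn from a panel altered in DNA damage repair or cell cycle control.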
# [5] = NCI Yeast Anticancer Drug Screen. Data for the rad50 strain (AID 155);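 further: 0% = growth of vehicle-only cultures of the same strain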; conditions: S. cerevisiae rad50 strain growth inhibition, hits give high values
# Procedure, shortened: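 DNA repair mutant yeast, compound exposure, growth read-out; inhibition is taken relative to vehicle.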
# [6] = NCI Yeast Anticancer Drug Screen. Data for the mec2-1 strain (AID 157); conditions: S. cerevisiae mec2-1 strain, hits give high values
# Procedure, shortened: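 Cells of the genetically defined mec2-1 yeast strain are incubated with test compound. Inhibition of growth is calculated against vehicle-treated controls.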
# [7] = NCI Yeast Anticancer Drug Screen. Data for the rad14 strain (AID 159);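 further: 0% = growth of vehicle-treated control cultures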; conditions: S. cerevisiae rad14 strain growth inhibition, hits give high values
# Procedure, shortened: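 DNA repair-defective yeast, compound-exposed; % growth inhibition derived by comparison with vehicle-treated controls.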
# [8] = NCI Yeast Anticancer Drug Screen. Data for the sgs1 mgt1 strain (AID 161);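 further: 0% = growth of cultures given vehicle only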; conditions: S. cerevisiae sgs1 mgt1 strain, hits give high values
# Procedure, shortened: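 Mutant yeast exposed to compound; growth scored against vehicle-only wells.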
# [9] = NCI Yeast Anticancer Drug Screen. Data for the CLN2oe strain (AID 163);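 further: 0% = growth of vehicle-only control cultures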; conditions: S. cerevisiae CLN2oe strain, hits give high values
# Procedure, shortened: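 Strain altered in cell-cycle control, incubated with compound; growth compared to solvent-treated controls.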
# [10] = NCI Yeast Anticancer Drug Screen. Data for the cln2 rad14 strain (AID 165);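 further: 0% = growth equal to vehicle treated cultures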; conditions: S. cerevisiae cln2 rad14 strain, hits give high values
# Procedure, shortened: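 The screen exposed genetically defined yeast (cln2 rad14) to test compounds and scored growth inhibition relative to vehicle-treated controls.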
# [11] = NCI Yeast Anticancer Drug Screen. Data for the bub3 strain (AID 167); conditions: S. cerevisiae bub3 mutant strain, hits give high values
# Procedure, shortened: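 In this screen, a yeast mutant lacking normal mitotic checkpoint function is challenged with compound. Relative growth versus vehicle gives the inhibition value.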
# [12] = NCI Yeast Anticancer Drug Screen. Data for the wt2 strain (AID 169);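 further: 0% = growth of vehicle-treated yeast cultures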; conditions: S. cerevisiae wt2 strain growth inhibition, hits give high values
# Procedure, shortened: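 Steps: yeast strain treated with compound; growth recorded; inhibition calculated relative to cultures given vehicle alone.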
# [13] = NCI Yeast Anticancer Drug Screen. Data for the mlh1 strain (AID 171);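 further: 0% = growth of vehicle-treated control cultures of the same strain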; conditions: S. cerevisiae mlh1 strain growth inhibition, hits give high values
# Procedure, shortened: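 Yeast screen: mutant strain plus compound, growth scored against vehicle control wells.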
# [14] = NCI Yeast Anticancer Drug Screen. Data for the sgs1 strain (AID 173);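 further: 0% = growth of vehicle-only control cultures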; conditions: S. cerevisiae sgs1 mutant, hits give high values
# Procedure, shortened: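 Inhibition of yeast growth served as the measure. The mutant strain was treated with each compound, and growth was normalised to cultures receiving vehicle alone.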
# [15] = NCI Yeast Anticancer Drug Screen. Data for the mlh1 rad18 strain (AID 175); conditions: S. cerevisiae mlh1 rad18 strain growth inhibition, hits give high values
# Procedure, shortened: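 Compound-treated yeast growth, normalised to vehicle controls. Strain bears defined DNA repair mutations.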
# [16] = NCI Yeast Anticancer Drug Screen. Data for the rad18 strain (AID 177); conditions: S. cerevisiae rad18 mutant growth inhibition, hits give high values
# Procedure, shortened: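 Inhibition values reflect reduced yeast growth compared with vehicle-treated controls, using a strain engineered with a DNA damage repair defect.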
# [17] = at 5.0 µM (retest, dose inferred, filed as 0.5)
# [18] = at 50.0 µM (retest, dose inferred, filed as 5.0)
structure (smiles),measurement,setting,value
COc1cc([N+](=O)[O-])c2ncccc2c1Br,growth inhibition,[1]; at 1.2 µM,41%
same,growth inhibition,[1]; at 3.7 µM,41%
same,growth inhibition,[1]; at 11.0 µM,47%
same,growth inhibition,[1]; at 33.0 µM,44%
same,growth inhibition,[1]; at 100.0 µM,42%
same,growth inhibition,[2]; at 1.2 µM,-1%
same,growth inhibition,[2]; at 3.7 µM,-7%
same,growth inhibition,[2]; at 11.0 µM,5%
same,growth inhibition,[2]; at 33.0 µM,-2%
same,growth inhibition,[2]; at 100.0 µM,-3%
same,growth inhibition,[3]; at 1.2 µM,11%
same,growth inhibition,[3]; at 3.7 µM,16%
same,growth inhibition,[3]; at 11.0 µM,29%
same,growth inhibition,[3]; at 33.0 µM,36%
same,growth inhibition,[3]; at 100.0 µM,24%
same,growth inhibition,[4]; at 1.2 µM,-2%
same,growth inhibition,[4]; at 3.7 µM,-6%
same,growth inhibition,[4]; at 11.0 µM,-1%
same,growth inhibition,[4]; at 33.0 µM,-4%
same,growth inhibition,[4]; at 100.0 µM,-4%
same,growth inhibition,[5]; at 1.2 µM,15%
same,growth inhibition,[5]; at 3.7 µM,12%
same,growth inhibition,[5]; [17],14%
same,growth inhibition,[5]; at 11.0 µM,25%
same,growth inhibition,[5]; at 33.0 µM,33%
same,growth inhibition,[5]; [18],32%
same,growth inhibition,[5]; at 50.0 µM,32.9%
same,growth inhibition,[5]; at 100.0 µM,20%
same,growth inhibition,[6]; at 1.2 µM,2%
same,growth inhibition,[6]; at 3.7 µM,2%
same,growth inhibition,[6]; [17],2%
same,growth inhibition,[6]; at 11.0 µM,5%
same,growth inhibition,[6]; at 33.0 µM,-1%
same,growth inhibition,[6]; [18],16%
same,growth inhibition,[6]; at 50.0 µM,9.05%
same,growth inhibition,[6]; at 100.0 µM,2%
same,growth inhibition,[7]; at 1.2 µM,35%
same,growth inhibition,[7]; at 3.7 µM,51%
same,growth inhibition,[7]; at 11.0 µM,67%
same,growth inhibition,[7]; at 33.0 µM,49%
same,growth inhibition,[7]; at 100.0 µM,55%
same,growth inhibition,[8]; [17],26%
same,growth inhibition,[8]; [18],41%
same,growth inhibition,[8]; at 50.0 µM,25.1%
same,growth inhibition,[9]; at 1.2 µM,-11%
same,growth inhibition,[9]; at 3.7 µM,-7%
same,growth inhibition,[9]; at 11.0 µM,-11%
same,growth inhibition,[9]; at 33.0 µM,-11%
same,growth inhibition,[9]; at 100.0 µM,-11%
same,growth inhibition,[10]; [17],22%
same,growth inhibition,[10]; [18],57%
same,growth inhibition,[10]; at 50.0 µM,81.8% (active)
same,growth inhibition,[11]; at 1.2 µM,-15%
same,growth inhibition,[11]; at 3.7 µM,-14%
same,growth inhibition,[11]; [17],-4%
same,growth inhibition,[11]; at 11.0 µM,-16%
same,growth inhibition,[11]; at 33.0 µM,-18%
same,growth inhibition,[11]; [18],-3%
same,growth inhibition,[11]; at 50.0 µM,-3.7%
same,growth inhibition,[11]; at 100.0 µM,-18%
same,growth inhibition,[12]; at 1.2 µM,-12%
same,growth inhibition,[12]; at 3.7 µM,0%
same,growth inhibition,[12]; at 11.0 µM,5%
same,growth inhibition,[12]; at 33.0 µM,4%
same,growth inhibition,[12]; at 100.0 µM,9%
same,growth inhibition,[13]; at 1.2 µM,-10%
same,growth inhibition,[13]; at 3.7 µM,-5%
same,growth inhibition,[13]; at 11.0 µM,-3%
same,growth inhibition,[13]; at 33.0 µM,-3%
same,growth inhibition,[13]; at 100.0 µM,-4%
same,growth inhibition,[14]; at 1.2 µM,41%
same,growth inhibition,[14]; at 3.7 µM,32%
same,growth inhibition,[14]; at 11.0 µM,42%
same,growth inhibition,[14]; at 33.0 µM,42%
same,growth inhibition,[14]; at 100.0 µM,38%
same,growth inhibition,[15]; [17],53%
same,growth inhibition,[15]; [18],77% (active)
same,growth inhibition,[15]; at 50.0 µM,29.3%
same,growth inhibition,[16]; at 1.2 µM,91% (active)
same,growth inhibition,[16]; at 3.7 µM,93% (active)
same,growth inhibition,[16]; at 11.0 µM,93% (active)
same,growth inhibition,[16]; at 33.0 µM,93% (active)
same,growth inhibition,[16]; at 100.0 µM,91% (active)
